From PubChem
PTHR1 agonist = qHTS for PTHR1 Agonists: Primary Screen; AID 743266, 2014; HEK293 GP2 PTHR1 cells, GloSensor cAMP luminescence, 1 h; actives 0.075% (n = 410,000); Parathyroid hormone/parathyroid hormone-related peptide receptor (Homo sapiens), Q03431; Potency, µM (series often up to 115 µM), actives largely listed as activators; note: nearly all actives have a fitted effect of over 55% in size
Target sequence (Q03431 whole entry, looked up): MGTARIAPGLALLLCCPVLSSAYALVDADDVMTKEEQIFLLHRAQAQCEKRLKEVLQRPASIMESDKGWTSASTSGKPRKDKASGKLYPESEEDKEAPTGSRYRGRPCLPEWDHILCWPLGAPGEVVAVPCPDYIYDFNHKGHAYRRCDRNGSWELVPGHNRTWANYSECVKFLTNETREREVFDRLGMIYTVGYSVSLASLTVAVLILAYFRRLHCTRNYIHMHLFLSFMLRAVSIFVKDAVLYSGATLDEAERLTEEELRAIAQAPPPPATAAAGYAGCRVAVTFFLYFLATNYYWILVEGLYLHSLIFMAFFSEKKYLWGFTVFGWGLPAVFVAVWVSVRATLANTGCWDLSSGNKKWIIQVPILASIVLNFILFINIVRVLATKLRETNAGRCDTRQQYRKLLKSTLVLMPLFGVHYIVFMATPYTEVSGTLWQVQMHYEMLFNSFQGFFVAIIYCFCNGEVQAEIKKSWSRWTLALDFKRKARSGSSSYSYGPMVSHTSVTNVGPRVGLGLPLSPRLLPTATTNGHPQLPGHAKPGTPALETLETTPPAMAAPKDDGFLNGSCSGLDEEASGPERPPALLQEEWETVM
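HEK-293-derived GP2 cells expressing PTHR1 and a GloSensor cAMP reporter, 3,000/well, plated overnight, given luciferin plus IBMX (each 0.5 mM as added) for 1 h at 37 °C, then compound for 1 h at 37 °C. Luminescence was read after 15 min at room temperature.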
Pin1 inh = qHTS Assay to Find Inhibitors of Pin1 | Peptidyl-prolyl cis-trans isomerase NIMA-interacting 1 (Homo sapiens), Q13526 | Pin1 FP peptide displacement, HiFluor488, 10 min | Potency, µM (doses to about 115 µM), actives largely listed as inhibitors | actives 0.009% (n = 390,000) | AID 504891, 2011; active = well fitted inhibition curve with a large enough effect in the polarisation, with a control signal flat, not every such curve was filed as active; inconclusive = small, poorly fitted or top-dose-only effect, or effect the other way, or a change in a side signal; inactive = no such curve, though single readings can be large or run the other way; the % refers to the polarisation
GLP1R ag = qHTS of GLP-1 Receptor Agonists; AID 624172, 2012; HEK293 GLP-1R CRE-luciferase, luminescence, 4-6 h; cells express a hypersensitive GLP-1R form; actives 0.007% (n = 380,000); Glucagon-like peptide 1 receptor (Homo sapiens), P43220; Potency, µM (titrated, usually from 45.6 µM), actives largely listed as activators
HEK293 tox = qHTS of GLP-1 Receptor Inverse Agonists: Cytotox Screen. HEK293 cAMP-luciferase reporter cells, luminescence, 24 h. Potency, µM (highest dose often 38.3 µM), hits mostly inhibitors. actives 0.13% (n = 410,000). AID 624418, 2012;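 note: loss of luciferase light is scored as toxicity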
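To flag toxic compounds, the library was rerun on cells for 24 hr at 37 deg C and 5% CO2. Viability-linked luminescence was captured 12 min after adding luciferase detection reagent.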
GLP-1R inv ag = qHTS of GLP-1 Receptor Inverse Agonists (Inhibition Mode). Glucagon-like peptide 1 receptor (Homo sapiens), P43220. HEK293 GLP-1R CRE-luciferase, luminescence, 24 h; GLP-1R form is constitutively active. Potency, µM (top dose mostly 38.3 µM), hits mostly inhibitors. actives 1.6% (n = 410,000). AID 624417, 2012; note: nearly all actives have a fitted effect of over 55% in size
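Constitutively active GLP-1R drives a cAMP-responsive luciferase in stably transfected HEK293 cells; test compounds are added after overnight (12 h) attachment and left 24 hr, and signal loss in luminescence marks inhibition.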
miR-21 reporter = qHTS Assay for Modulators of miRNAs and/orActivators of miR-21. AID 2288, 2010. HeLa miR-21 FLuc reporter, luciferase, 48 h. 340,000 tested, under 10 active. Potency, µM (doses to about 38.3 µM), usual class: activators;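 note: miR-21 action dims this reporter so a rising signal means less miR-21 action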
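Luminescence from a firefly luciferase reporter carrying a miR-21 binding site downstream, stably expressed under a CMV promoter in HeLa cells that make miR-21 endogenously, reports miRNA modulation after 48 h compound exposure up to approximately 40uM final.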
Large screens that a line does not name were inactive. Most compounds without a hit are left out; they make up all but 1.7% or so of the library. Unless noted, calls come from the whole dose curve; as a rule, active = well fitted curve in the direction sought with a large enough effect; inconclusive = small, poorly fitted or top-dose-only effect, or another doubt; inactive = no such curve, though single readings can be large; an effect the other way counts as inactive or inconclusive.

CCN(CC)c1nc(OCCNC(=O)Nc2ccccc2)nc(N(CC)CC)n1	HEK293 tox inconclusive, GLP-1R inv ag 5.01µM
Cc1ccc(C)c(N=Nc2nc3ccccc3n2C)c1	HEK293 tox inconclusive, GLP-1R inv ag inconclusive
CC(=O)c1ccc(N2C(=O)Nc3ccccc3S2(=O)=O)cc1	none
CC(O)CNCCCOc1ccc(Cl)cc1C(C)(C)C (stereo not given)	HEK293 tox inconclusive, GLP-1R inv ag 1.6µM
CN(CC(=O)Nc1cccc(F)c1)CC(=O)Nc1cccc(S(=O)(=O)N2CCCCC2)c1	GLP-1R inv ag 7.94µM (no result: miR-21 reporter)
CC(/C=C1\SC(=S)N(CCCC(=O)Nc2ccc(C(=O)O)c(O)c2)C1=O)=C\c1ccccc1	Pin1 inh 53.6µM (no result: GLP1R ag, GLP-1R inv ag)
O=[S+]([O-])(NC[C@H]1CCC[C@H](CN[S+](=O)([O-])c2c(F)cccc2F)C1)c1ccc2c(c1)OCCO2	none (no result: PTHR1 agonist, GLP1R ag, HEK293 tox, GLP-1R inv ag, miR-21 reporter)
O=C1CC(c2ccccc2)=C(c2ccccc2)C1c1ccccc1 (stereo not given)	GLP-1R inv ag 14µM (no result: miR-21 reporter)
O=S(=O)(c1ccc2c(c1)OCCO2)N1CCN(S(=O)(=O)c2ccccc2OC(F)(F)F)CC1	none (no result: PTHR1 agonist, GLP1R ag, HEK293 tox, GLP-1R inv ag, miR-21 reporter)
O=c1[nH]c(=S)[nH]c2c1C(c1ccc(F)cc1)OC(C1CCCCC1)C2 (stereo not given)	none (no result: Pin1 inh, miR-21 reporter)
Cc1cc(Nc2ccc3c(c2)OCCO3)c2cccc(C)c2n1	HEK293 tox 8.91µM, GLP-1R inv ag inconclusive
O=C1c2ccccc2-c2onc3ccc(NCCCn4ccnc4)c1c23	Pin1 inh inconclusive, HEK293 tox 12.6µM
CC(Nc1nc(-c2ccc(F)cc2)cs1)c1nc2cc(C(F)(F)F)ccc2n1CCCO (stereo not given)	GLP-1R inv ag 7.9µM (no result: miR-21 reporter)
Cc1cc(C)c(C)c(N=Nc2nc3ccccc3n2C)c1C	HEK293 tox inconclusive, GLP-1R inv ag 7.94µM
CCCCc1nn2c(C)c(-c3ccc(OCC)cc3)nc2s1	GLP-1R inv ag 10µM (no result: GLP1R ag)
CN1C(=O)C2(c3ccccc31)N(c1cccc(C(F)(F)F)c1)C(=O)CS2(=O)=O (stereo not given)	none
Cc1ccc2ncnc(NCc3ccco3)c2c1	none (no result: PTHR1 agonist, GLP1R ag, HEK293 tox, GLP-1R inv ag, miR-21 reporter)
Cc1cc(N2CCN(C)CC2)nc2ccc(NC(=S)NCc3cccs3)cc12	HEK293 tox inconclusive, GLP-1R inv ag 1µM
FC(F)(F)COc1nc(OCC(F)(F)F)nc(N2CCN(c3ccccc3)CC2)n1	GLP-1R inv ag 5µM
Cc1c(Cl)cccc1NS(=O)(=O)c1cc2c(cc1F)NC(=O)CC2	none (no result: PTHR1 agonist, GLP1R ag, HEK293 tox, GLP-1R inv ag, miR-21 reporter)
Cc1ccccc1C(=O)Nc1nc(-c2nnn(-c3ccc(C(C)C)cc3)c2C)ns1	none (no result: GLP1R ag)
COc1ccc(/C=C/c2ccccc2)cc1C1C2C=CCCC2(C)C(=O)N1Cc1ccccc1 (stereo not given)	none (no result: PTHR1 agonist, GLP1R ag, HEK293 tox, GLP-1R inv ag, miR-21 reporter)
N=c1c2c(ncn1Cc1ccco1)Oc1cc(O)ccc1C2c1ccccc1 (stereo not given)	Pin1 inh inconclusive
CC(=Cc1ccccc1)C=C1SC(=S)N(CCCC(=O)Nc2ccc(C(=O)O)c(O)c2)C1=O	none (no result: Pin1 inh, GLP1R ag, GLP-1R inv ag, miR-21 reporter)
CCN1CCN(c2cc(C)c3cc(NC(=S)N4CCN(c5ccccc5)CC4)ccc3n2)CC1	GLP-1R inv ag 1.3µM
Cc1ccc(S(=O)(=O)N(CC(=O)Nc2cccnc2)c2cc(Cl)ccc2C)cc1	Pin1 inh inconclusive, GLP-1R inv ag 10µM (no result: GLP1R ag)
Cc1nnc(SCc2nnc(-c3cccs3)o2)n1Cc1ccccc1	none
NS(=O)(=O)c1ccc(CCNCc2ccccc2OCc2ccc(Cl)cc2)cc1	GLP-1R inv ag 7.9µM
COc1ccc(Cl)cc1NC(=O)CN(C)C(C)C(=O)NCC1CCCCC1 (stereo not given)	none
CN(CC(=O)Nc1cccc(F)c1)CC(=O)Nc1cccc(S(=O)(=O)N2CCCCCC2)c1	HEK293 tox inconclusive, GLP-1R inv ag inconclusive
